Among the test systems are NCI-H23 lung; NCI-H226 lung; NCI-H322M lung; HOP-62 NSCLC; NCI-H460 lung; HOP-92 NSCLC; NCI-H522 lung; A549/ATCC NSCLC; 786-0 renal; COLO 205 colon; DU-145 prostate; K-562 leukemia; MALME-3M melanoma; MDA-MB-231 breast; RXF 393 renal; SF-268 CNS; SF-295 CNS; SF-539 CNS; UACC-257 melanoma; M14 melanoma.
What all share (assay): NCI-60 one-dose screen, 48 h (100 = growth as untreated, 0 = no growth, -100 = all killed)
Common to all, as to details: 10 µM unless noted

The panel holds about 83,000 compounds, 20% with a hit somewhere; the sample as a whole holds those more often.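 Plates (96-well) were seeded with cells, treated with compound at one concentration, and incubated for 48 hours before percent growth was determined.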 Unmarked numbers belong to inactive results. Activity calls are given as the source filed them. How the source made its calls: active means growth percent below 10; inactive means the rest.

Turning to `Cc1ccc(S(=O)(=O)n2cc(C(=O)C(=O)N3CCOCC3)c3ccccc32)cc1`, the growth with NCI-H23 lung is 79.4%; in the assay on NCI-H226 lung it was 82.4%; in the assay on NCI-H322M lung, 99.2%; with HOP-62 NSCLC, 84.7%; with NCI-H460 lung, 113%; with HOP-92 NSCLC it was 26.6%. Besides, the growth with NCI-H522 lung is 75.2%; with A549/ATCC NSCLC, 114%; in the assay with 786-0 renal, 92.4%; with COLO 205 colon, 112%; with DU-145 prostate it was 109%; with K-562 leukemia it was 86.9%. Further, the growth in the assay on MALME-3M melanoma is 91%; in the assay on MDA-MB-231 breast, 80.2%; in the assay on RXF 393 renal, 110%; in the assay with SF-268 CNS it was 97%; in the assay with SF-295 CNS, 94.1%; in the assay on SF-539 CNS it was 91.2%. For the same molecule, the growth with UACC-257 melanoma is 98.4%; in the assay with M14 melanoma, 91.4%.
For the molecule `CO[C@H]1NC(=O)N(S(=O)(=O)c2ccc(Cl)cc2)[C@@H]1OC`, the growth in the assay on NCI-H23 lung was 107%; with NCI-H226 lung, 131%; with NCI-H322M lung, 111%; with HOP-62 NSCLC, 93.1%; in the assay with NCI-H460 lung, 110%; in the assay on HOP-92 NSCLC, 114%. The growth with NCI-H522 lung was 105%; in the assay with A549/ATCC NSCLC, 98.2%; in the assay with 786-0 renal, 103%; with COLO 205 colon, 108%; in the assay on DU-145 prostate, 115%; with K-562 leukemia, 93.2%. Besides, the growth with MALME-3M melanoma is 101%; in the assay on MDA-MB-231 breast it was 108%; in the assay on RXF 393 renal, 119%; in the assay on SF-268 CNS, 102%; in the assay on SF-295 CNS it was 92.1%; in the assay with SF-539 CNS, 98.7%. The figures for the growth in the assay with UACC-257 melanoma and with M14 melanoma were 106% and 115%, respectively.
`Cc1ccc2nc(-c3cc4c([nH]c5ccccc54)c(-c4ccc(F)c(F)c4)n3)[nH]c2c1`: the growth was 84.1% in the assay with NCI-H23 lung; 97.7% with NCI-H226 lung; 103% with NCI-H322M lung; 79.8% in the assay on HOP-62 NSCLC; 83% with NCI-H460 lung; 99% with HOP-92 NSCLC. In addition, the growth with NCI-H522 lung was 65.7%; with A549/ATCC NSCLC it was 79%; with 786-0 renal it was 99.6%; in the assay with COLO 205 colon it was 88%; in the assay with DU-145 prostate, 80.8%; in the assay with K-562 leukemia, 65.9%. The growth with MALME-3M melanoma is 120%; in the assay on MDA-MB-231 breast, 60.8%; with RXF 393 renal it was 88.5%; in the assay on SF-268 CNS, 95.4%; in the assay with SF-295 CNS, 88.7%; in the assay with SF-539 CNS, 89.5%. In addition, the growth in the assay with UACC-257 melanoma was 104%; with M14 melanoma, 83.5%.
Turning to `CC(=O)Nc1ccc(/C=C/C(=O)c2ccccc2)cc1`, the growth is 102% in the assay with NCI-H23 lung; 102% in the assay on NCI-H226 lung; 120% with NCI-H322M lung; 97.1% with HOP-62 NSCLC; 105% with NCI-H460 lung; 74.7% in the assay on HOP-92 NSCLC. For the same molecule, the growth with NCI-H522 lung is 68.1%; in the assay on A549/ATCC NSCLC, 92.6%; with 786-0 renal, 98.5%; with COLO 205 colon it was 112%; with DU-145 prostate it was 86.6%; in the assay on K-562 leukemia, 36.7%. Besides, the growth was 120% in the assay on MALME-3M melanoma; 104% in the assay with MDA-MB-231 breast; 68.2% in the assay on RXF 393 renal; 89.1% in the assay on SF-268 CNS; 106% with SF-295 CNS; 96.6% in the assay with SF-539 CNS. Moreover, the growth with UACC-257 melanoma was 89.3%; in the assay on M14 melanoma it was 97.7%.
Consider `CC(C)(C)c1[nH]nc2c1C(c1cc3ccccc3[nH]c1=O)Nc1cc(C(=O)Nc3ccc(Cl)cc3)ccc1N2` (stereo not given), for which the growth in the assay with NCI-H23 lung is 78.9%; with NCI-H226 lung, 105%; in the assay with NCI-H322M lung it was 78.6%; with HOP-62 NSCLC, 83.6%; in the assay on NCI-H460 lung, 74.1%; in the assay on HOP-92 NSCLC, 86.1%. Moreover, the growth is 74.5% in the assay on NCI-H522 lung; 89.6% with A549/ATCC NSCLC; 66.1% with 786-0 renal; 83.6% in the assay on COLO 205 colon; 83.8% in the assay on DU-145 prostate; 39.2% with K-562 leukemia. The growth was 80.6% in the assay on MALME-3M melanoma; 85.6% with MDA-MB-231 breast; 43.9% in the assay with RXF 393 renal; 62.2% with SF-268 CNS; 38.5% with SF-295 CNS; 85.8% in the assay with SF-539 CNS. The growth in the assay with UACC-257 melanoma is 83.9%; with M14 melanoma, 53.5%.
As to `COc1cc(/C=N\NC(=O)CN2CCN(c3cc4c(cc3F)c(=O)c(C(=O)N/N=C/c3cc(OC)c(OC)c(OC)c3)cn4C3CC3)CC2)cc(OC)c1OC`, the growth is -36.4% (active) in the assay with NCI-H23 lung; -64.7% (active) in the assay with NCI-H226 lung; 11.5% with NCI-H322M lung; -11.8% (active) in the assay on HOP-62 NSCLC; -23.3% (active) in the assay with NCI-H460 lung; -39% (active) with HOP-92 NSCLC. Moreover, the growth in the assay with NCI-H522 lung is 8.22% (active); in the assay with A549/ATCC NSCLC, 73.4%; in the assay on 786-0 renal, 54.9%; in the assay on COLO 205 colon, 7.48% (active); with DU-145 prostate it was 8.55% (active); in the assay with K-562 leukemia, 5.07% (active). Besides, the growth in the assay on MALME-3M melanoma was -15.8% (active); in the assay with MDA-MB-231 breast, -16.1% (active); with RXF 393 renal it was -3.67% (active); in the assay on SF-268 CNS, -6.34% (active); in the assay on SF-295 CNS it was 17.4%; in the assay with SF-539 CNS, -68.2% (active). Also, the values for the growth with UACC-257 melanoma and in the assay on M14 melanoma were 22.2% and 18.2%, respectively.
As for `CCCCCCCCC(C)OC(=O)c1nn(C(C)=O)c2ccccc12` (stereo not given), the growth with NCI-H23 lung is 89.3%; with NCI-H226 lung it was 105%; in the assay on NCI-H322M lung, 102%; in the assay with HOP-62 NSCLC it was 97.7%; with NCI-H460 lung, 110%; in the assay on HOP-92 NSCLC it was 98.7%. The growth was 90.1% in the assay on NCI-H522 lung; 94.1% in the assay with A549/ATCC NSCLC; 97.3% in the assay with 786-0 renal; 111% in the assay on COLO 205 colon; 110% in the assay on DU-145 prostate; 106% with K-562 leukemia. In addition, the growth in the assay with MALME-3M melanoma is 106%; with MDA-MB-231 breast, 99.7%; with RXF 393 renal it was 105%; in the assay with SF-268 CNS it was 102%; in the assay with SF-295 CNS, 91.5%; in the assay on SF-539 CNS, 98.7%. Moreover, the growth with UACC-257 melanoma is 99.7%; in the assay with M14 melanoma, 101%.
Consider `COc1ccc(-c2nc(SCCC(C)C)nc(Nc3ccc(F)c(Cl)c3)c2C#N)cc1`, for which the growth was 90.2% in the assay with NCI-H23 lung; 65.8% with NCI-H226 lung; 63.2% with NCI-H322M lung; 88.7% with HOP-62 NSCLC; 24.1% in the assay on NCI-H460 lung; 101% with HOP-92 NSCLC. For the same molecule, the growth is 84.5% in the assay with NCI-H522 lung; 58.9% in the assay on A549/ATCC NSCLC; 45.4% with 786-0 renal; 70.8% in the assay with COLO 205 colon; 97.7% with DU-145 prostate; 56.2% in the assay with K-562 leukemia. For the same molecule, the growth in the assay on MALME-3M melanoma was 84.2%; in the assay with MDA-MB-231 breast, 100%; in the assay on RXF 393 renal, 101%; with SF-268 CNS, 83%; in the assay on SF-295 CNS, 78%; in the assay on SF-539 CNS, 70.3%. Besides, the growth in the assay with UACC-257 melanoma was 103%; in the assay on M14 melanoma, 95%.

These data come from PubChem BioAssay (NCI).
